An excerpt weighted towards active compounds, which were near 19% of everything screened.
HT1080 IDH1KD tx – qHTS for induction of synthetic lethality in tumor cells producing 2HG: qHTS for the HT-1080-IDH1KD cell line; actives 2% (n = 360,000); AID 686971, 2013; Potency, µM (doses to about 46.1 µM), for the others: at the highest dose activity, negative = toxicity, actives largely listed as cytotoxic; HT-1080 IDH1 knockdown viability, ATP luminescence, 48 h;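 note: potency is the fitted concentration of half-maximal effect; 0% = DMSO wells and -100% = cell-free medium wells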
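Viability of IDH1-knockdown HT-1080 fibrosarcoma cells was assessed by CellTiter-Glo after 48 h at 37 °C with titrated compound; concentration-effect curves were classified by fit quality and response size.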
IL-1B inflam inh – qHTS for Inhibitors of Inflammasome Signaling: IL-1-beta AlphaLISA Primary Screen; THP-1 LPS/ATP IL-1B secretion, AlphaLISA, 16 h; active compounds read low; activity change, % at 57.5 µM; actives 4.7% (n = 360,000); AID 743279, 2014; in the data active = activity change below about -50%; inconclusive = mostly about -30% to -49%
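THP-1 cells pretreated 1 hr with compounds (up to 57.5 uM final), then stimulated with LPS (250 ng/mL final) plus ATP (1.25 mM final); secreted IL-1B measured by AlphaLISA after 16 hr, decreased signal indicating inhibition.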
TDP1 cell noCPT – qHTS for Inhibitors of human tyrosyl-DNA phosphodiesterase 1 (TDP1): qHTS in cells in absence of CPT; DT40 Tdp1-/- hTDP1 cells, no CPT, ATP luminescence, 48 h; Potency, µM (doses to about 46.2 µM), for inactives: top-dose activity change, negative = growth inhibition, actives largely listed as inhibitors; actives 15% (n = 420,000); AID 686978, 2013; note: potency is the fitted concentration of half-maximal effect; nearly all actives have a fitted effect of over 55% in size
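Luminescent ATP content (CellTiter-Glo) served as the growth readout. Knockout chicken DT40 cells expressing human TDP1 were exposed to compounds without camptothecin for a minimum 48 hr at 37 °C.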
HT1080NT lethal – qHTS for induction of synthetic lethality in tumor cells producing 2HG: qHTS for the HT-1080-NT fibrosarcoma cell line; HT-1080-NT fibrosarcoma viability, CellTiter-Glo ATP luminescence, 48 h; Potency, µM (top dose mostly 46.1 µM), for inactives: at the top dose activity, negative = less viability, usual class: cytotoxic; actives 1.6% (n = 360,000); AID 686970, 2013;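 note: NT is the 2HG producing partner of a matched IDH1 knockdown line; potency is the fitted concentration of half-maximal effect; 0% = DMSO-treated cells and -100% = media-only wells without cells; nearly all actives have a fitted effect of over 55% in size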
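Viability of the 2HG-overproducing fibrosarcoma line after 48 hours of compound exposure at 37 degrees C was determined by luminescence with CellTiter-Glo, and concentration-effect curves were then fitted and categorized.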
DT40 TDP1 CPT – qHTS for Inhibitors of human tyrosyl-DNA phosphodiesterase 1 (TDP1): qHTS in cells in presence of CPT; AID 686979, 2013; chicken DT40 Tdp1-/-;hTDP1 cells + 20 nM CPT, ATP luminescence, 48 h; actives 12% (n = 420,000); Potency, µM (highest dose often 46.2 µM), for inactives: top-dose activity change, negative = growth inhibition, most hits filed as inhibitors; note: potency is the fitted concentration of half-maximal effect; nearly all actives have a fitted effect of over 55% in size
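Chicken DT40 Tdp1-/- cells complemented with human TDP1, 400 cells/well, exposed to compounds plus 20 nM camptothecin for at least 48 h at 37 C; viability read as ATP content by CellTiter-Glo luminescence.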
The depositor's hits bear a star; ? = inconclusive; · = no result given; ! = repeats disagree; [ ] = dose if it differs, or a comment. Unless noted, calls come from the whole dose curve; as a rule, active = well fitted curve in the direction sought with a large enough effect; inconclusive = small, poorly fitted or top-dose-only effect, or another doubt; inactive = no such curve, though single readings can be large; an effect the other way counts as inactive or inconclusive. Unless noted, % is set by controls: 0 for no effect and ±100 for the full control effect.

SMILES	HT1080 IDH1KD tx	IL-1B inflam inh	TDP1 cell noCPT	HT1080NT lethal	DT40 TDP1 CPT
Nc1ccc(N(CCO)CCO)cc1	-8%	-8	21µM*	-15%	12µM*
COc1ccc(C(C)(NC(C)=O)c2nc(-c3ccncc3)cs2)cc1 (centres undefined)	22%	16	-7%	7%	-8%
Clc1ccc2nc(C3CCCCC3)c(CC3CCCCC3)n2c1	20%	42	?	5%	-23%
O=[N+]([O-])c1ccc(/C=N/n2cnc3ccccc32)s1	?	-74*	3.7µM*	?	3.7µM*
C[C@H]1CN([C@@H](C)CO)C(=O)Cc2cc(NC(=O)Nc3ccccc3)ccc2O[C@H]1CN(C)Cc1ccccc1	?	-72*	21µM*	-24%	21µM*
CN(C)Cc1nc2c(c(=O)[nH]1)C(C)(C)Cc1ccccc1-2	0%	-3	11%	0%	-3%
Cc1nn(C)cc1CN(C)S(=O)(=O)c1cccc([N+](=O)[O-])c1	-10%	0	?	-9%	?
COc1cc(NC(=O)Cn2cnc(S(=O)(=O)N3CCC(C)CC3)c2)cc(OC)c1OC	-1%	30	15%	5%	14%
COc1cc(OC)c(/C=C/c2cc(/C=C/c3c(OC)cc(OC)cc3OC)[n+](C)c3ccccc23)c(OC)c1	·	·	1.1µM*	·	1.6µM*
CCc1ccc(N(C(=O)c2csnn2)C(C(=O)NC(C)(C)CC)c2ccccn2)cc1 (centres undefined)	-5%	26	?	-1%	?
Cc1ccc(C)c(Nc2nnc(-c3ccc(C)c(S(=O)(=O)N4CCN(C)CC4)c3)c3ccccc23)c1	·	·	23µM*	·	?
Cc1ccnc(SCC(=O)Nc2sc3c(c2C#N)CCCC3)n1	-19%	?	2.9µM*	-13%	3.3µM*
CCc1nnc(NC(=O)c2nc(S(=O)(=O)Cc3cccc(C)c3)ncc2Cl)s1	10µM*	-102*	5.2µM*!	23µM*	5.8µM*
COc1ccc(Nc2c3c(nc4ccc(C)cc24)CCC3)cc1	-29%	-13	?	-25%	?
Cc1c(NS(=O)(=O)c2cc(C(=O)NCc3cccnc3)ccc2Cl)c(=O)n(-c2ccccc2)n1C	2%	25	9%	6%	20%
O=C(N/N=C/c1ccco1)c1ccc(OCc2ccccc2)cc1	12%	-7	-26%	19%	-28%
CS(=O)(=O)N1CC(C(=O)NC2CC2)Oc2ccc(Cl)cc21 (centres undefined)	-1%	8	-10%	1%	-22%
CCOc1nc(C)ccc1-c1noc(-c2cccnc2)n1	5%	-2	-25%	0%	-7%
Cc1nn2c(=O)cc(COC(=O)c3ccc(NC(=O)c4ccc(C(C)(C)C)cc4)cc3)nc2s1	·	·	16µM*	·	?
CCC1CCCCN1S(=O)(=O)c1ccc(NC(=O)c2nc(S(C)(=O)=O)ncc2Cl)cc1 (centres undefined)	3.3µM*	-101*	2.6µM*	4.6µM*	1.5µM*
COc1cc(/C=N/n2cnc3scc(-c4cccs4)c3c2=O)cc(OC)c1OC	?	36	2.9µM*	?	4.6µM*
COc1ccc(-c2nc(C(F)(F)F)c(OC)o2)cc1OC	19%	?	?	17%	?
Nc1cc(Cl)ccc1N1CCCCCC1	4%	-4	?	3%	0%
Cc1ccc(COc2ccc(CNCCCN3CCCCCC3=O)cc2)cc1	-16%	-64*	18µM*	-29%	?
O=C(NCc1ccccc1)c1ccc(CSc2ccccc2)o1	-16%	-91*	-17%	-1%	-12%
SMILES	HT1080 IDH1KD tx	IL-1B inflam inh	TDP1 cell noCPT	HT1080NT lethal	DT40 TDP1 CPT
CCOc1cccc(-c2cc(-c3n[nH]c(=S)n3CC)c3ccccc3n2)c1	-3%	2	?	-6%	-23%
Brc1ccc(OCCN2CCOCC2)cc1	21%	-2	0%	27%	-2%
COc1ccc(C(=O)NCc2nnc(SCC(=O)Nc3nc4ccc(C)cc4s3)o2)cc1OC	-18%	24	2.3µM*	-8%	4.1µM*
COc1ccc(CN2[C@@H](CC(C)=O)c3ccc(/C=C/C(C)=O)cc3S2(=O)=O)cc1	?	-102*	9.2µM*	?	7.3µM*
CC(=O)/C(=C/c1ccc(N(C)C)cc1)C(=O)c1ccccc1	-5%	-5	?	12%	?
O=C(NC1CCCC1)c1ccc(CS(=O)(=O)Cc2ccccc2Cl)o1	-5%	-3	-21%	-1%	?
Cc1ccc(S(=O)(=O)NCc2ccccc2)cc1C(=O)N1CCCC(C(F)(F)F)C1 (centres undefined)	-1%	-12	18µM*	?	?
CCC1(CC)Cc2ccccc2-c2nc(-c3ccccc3)oc(=O)c21	-2%	6	16µM*	5%	?
FC(F)(F)c1cc(CN2CCCC3(CCNCC3)C2)cc(C(F)(F)F)c1	·	·	18µM*	·	?
CCc1nonc1NC(=O)c1oc2cc(C)c(Cl)cc2c1C	20%	17	9.2µM*	12%	?
COc1cc(CCCN2C(=S)NC[C@@H]2Cc2ccccc2)cc(OC)c1OC	0%	-27	16µM*	8%	26µM*
Cc1ccc(N(CC(=O)NCCSCc2ccco2)S(C)(=O)=O)cc1	2%	9	-8%	1%	-11%
CC1CCC(NC(=O)c2ccc3c(c2)S(=O)(=O)c2ccccc2C3=O)CC1 (centres undefined)	-1%	-4	15µM*	-1%	?
COCCNC(=O)CCn1c(=O)oc2ccccc21	18%	-5	-15%	24%	-7%
COc1cc(OC)c2c(-c3ccccc3)cc(=O)oc2c1C(CCN1CCCC(C)C1)c1ccc(N(C)C)cc1 (centres undefined)	-18%	-27	21µM*	-20%	?
CCOC(=O)c1c(NC(=O)c2cc3n(n2)C(C(F)(F)F)CC(c2ccccc2)N3)sc(C)c1C (centres undefined)	-2%	9	15µM*	0%	?
COc1ccccc1NC(=O)NC1(C(=O)N2CCCCC2)CCCCC1	5%	-76*	5%	12%	-21%
CC(Sc1ccc2c(c1)OCCO2)C(=O)Nc1ccc(N2CCOCC2)cc1 (centres undefined)	13%	0	-6%	16%	0%
CCc1cccc2c(C(=O)CSc3nncn3C)c[nH]c12	9%	20	4%	1%	-4%
COc1ccc(C2CC(c3cccs3)=NN2C(=O)COC(=O)c2cncc(Br)c2)cc1OC (centres undefined)	-5%	11	?	-9%	6%
COc1ccc2nc(N3C(=O)C(O)=C(C(=O)c4ccco4)C3c3ccc(C)o3)sc2c1 (centres undefined)	-28%	52	18µM*	-26%	-17%
